We go through six molecules from PubChem BioAssay (Tox21).

Assay [1] deals with Thyrotropin-releasing hormone receptor (Homo sapiens) (UniProt P34981). The experiment in a line: qHTS assay to identify small molecule agonists of the thyrotropin-releasing hormone receptor (TRHR) signaling pathway (AID 1346891; calls by dose curve;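 further: HEK293 cells expressing TRHR with calcium dye readout; series mostly up to about 58 µM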). The gist of the method:
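Compounds were tested as agonists at 15 concentrations, in triplicate, on TRHR-Hek293 cells; calcium-sensitive dye fluorescence was recorded for 3 min following addition.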
In general terms: In qHTS, concentration-response curves come from the screen itself.

The nature of assay [2]: Human pregnane X receptor (PXR) small molecule agonists, qHTS cell viability counter screen (AID 1346977). Further: nearly all actives have a fitted effect of over 50% in size. The method, boiled down:
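Viability counter screen: CellTiter-Fluor signal in PXR-Luc HepG2 cells, 24hr compound exposure, 37C, 5% CO2.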

Assay [3] in a line: Caspase-3/7 induction in CHO-K1 cells by small molecules, qHTS cell viability counter screen (AID 1346979). Further: nearly all actives have a fitted effect of over 35% in size. The method, boiled down:
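Viability readout by fluorescence (CellTiter-Fluor) on wild-type CHO-K1 cells exposed for 16hr at 37C and 5% CO2 to compounds delivered in DMSO; reagent incubated 1hr before reading.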

Assay [4] in a line: Caspase-3/7 induction in HepG2 cells by small molecules, qHTS cell viability counter screen (AID 1346981). Further: series mostly up to about 92 µM; nearly all actives have a fitted effect of over 30% in size. The method, boiled down:
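Viability determined by CellTiter-Fluor fluorescence in HepG2 wells also used for the luminescent Caspase-Glo 3/7 read. Compounds were present for 16 hr at 37 C, 5% CO2 before reagent addition.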

The target in assay [5] is Nuclear receptor subfamily 1 group I member 2 (Homo sapiens) (UniProt O75469). The experiment in a line: Human pregnane X receptor (PXR) small molecule agonists, qHTS assay (AID 1346982). Further: nearly all actives have a fitted effect of over 35% in size. Further: potency means the concentration at half of the fitted maximal effect. The method, boiled down: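 Compound-induced hPXR transactivation of a CYP3A4 luciferase reporter was scored in HepG2 PXR-Luc cells over 24 hr at 37 C, 5% CO2, by luminescence.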
Chain of Nuclear receptor subfamily 1 group I member 2 (Homo sapiens) (O75469 whole entry, looked up): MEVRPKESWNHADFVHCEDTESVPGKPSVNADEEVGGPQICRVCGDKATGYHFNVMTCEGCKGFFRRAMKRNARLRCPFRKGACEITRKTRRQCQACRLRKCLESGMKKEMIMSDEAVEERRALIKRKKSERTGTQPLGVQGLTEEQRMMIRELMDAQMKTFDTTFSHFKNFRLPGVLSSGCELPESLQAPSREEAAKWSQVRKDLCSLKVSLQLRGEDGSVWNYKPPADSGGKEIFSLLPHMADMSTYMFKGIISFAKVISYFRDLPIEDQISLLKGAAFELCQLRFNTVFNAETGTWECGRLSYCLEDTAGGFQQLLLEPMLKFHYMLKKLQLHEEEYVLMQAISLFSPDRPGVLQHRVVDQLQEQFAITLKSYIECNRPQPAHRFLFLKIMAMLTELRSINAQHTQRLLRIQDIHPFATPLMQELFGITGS
The target of assay [6] is Nuclear receptor subfamily 1 group I member 2 (Rattus norvegicus) (UniProt Q9R1A7). Put plainly: Rat pregnane X receptor (rPXR) activation by small molecules, qHTS assay (AID 1346983). Further: nearly all actives have a fitted effect of over 20% in size. The following applies: rPXR luciferase reporter cells, One-Glo luminescence, 24 h; max activation: active compounds read high. The method, boiled down: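 Luminescent readout (One-Glo luciferase, 30 min room temperature) followed 24 hr compound treatment at 37 C of rPXR cells plated 2,000 per well and preincubated 5hr; qHTS format with compounds delivered in DMSO.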
Chain of Nuclear receptor subfamily 1 group I member 2 (Rattus norvegicus) (Q9R1A7 whole entry, looked up): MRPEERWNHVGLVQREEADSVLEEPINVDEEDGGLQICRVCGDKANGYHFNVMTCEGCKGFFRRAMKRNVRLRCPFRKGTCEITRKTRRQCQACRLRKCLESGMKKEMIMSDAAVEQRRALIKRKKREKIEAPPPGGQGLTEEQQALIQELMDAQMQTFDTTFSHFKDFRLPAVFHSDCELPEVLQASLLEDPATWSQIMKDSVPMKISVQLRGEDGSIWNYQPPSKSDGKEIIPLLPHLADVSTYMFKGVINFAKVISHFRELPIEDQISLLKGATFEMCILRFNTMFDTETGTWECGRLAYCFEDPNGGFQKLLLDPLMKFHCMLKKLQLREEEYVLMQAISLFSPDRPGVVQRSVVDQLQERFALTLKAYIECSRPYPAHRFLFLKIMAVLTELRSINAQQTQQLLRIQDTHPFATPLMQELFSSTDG

In assay [7] the target is Nuclear receptor subfamily 1 group I member 2 (Homo sapiens) (UniProt O75469). The experiment in a line: CYP3A4 induction through human pregnane X receptor (PXR) by small molecules, qHTS assay (AID 1346984). Further: nearly all actives have a fitted effect of over 40% in size. The gist of the method: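 Readings come from a luciferase reporter: DPX-2 cells, which are HepG2 cotransfected with PXR and a CYP3A4-promoter construct, were exposed to test compounds for 24 h at 37C before One-Glo detection.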

For assay [8] the target is unchanged. The experiment in a line: Human pregnane X receptor (PXR) activation by small molecules, qHTS assay (AID 1346985). Further: nearly all actives have a fitted effect of over 40% in size. The gist of the method: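 DPX-2 cells (HepG2 co-transfected with a PXR response element and a CYP3A4-promoter luciferase construct) were seeded at 2,000 per well, rested 5 hr at 37C, then exposed to DMSO-dissolved compounds for 24 hr. Activation was read as luciferase luminescence.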

For assay [9], the target named is Cytochrome P450 2C9 (Homo sapiens) (UniProt P11712). The experiment in a line: Cytochrome P450 Family 2 Subfamily C Member 9 (CYP2C9) small molecule antagonists: luciferase reporter qHTS assay (AID 1671198). Further: nearly all actives have a fitted effect of over 50% in size. Further: potency means the concentration at half of the fitted maximal effect. The method, boiled down:
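Enzyme-substrate mix preincubated with compound 10 min at room temperature; reaction started with NADPH regeneration solution, 1 h 37C. Luminescent luciferin product read after 20 min detection reagent.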
A general note: A reporter such as luciferase makes a cellular process visible.

The target of assay [10] is Cytochrome P450 1A2 (Homo sapiens) (UniProt P05177). Put plainly: Cytochrome P450 Family 1 Subfamily A Member 2 (CYP1A2) small molecule antagonists: luciferase reporter qHTS assay (AID 1671199). Further: nearly all actives have a fitted effect of over 50% in size. Further: potency means the concentration at half of the fitted maximal effect. The gist of the method: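 Enzymatic CYP1A2 assay, human, luminescent: 10 min compound–enzyme–substrate preincubation, 1 h NADPH-dependent turnover, 20 min detection step, room temperature throughout. Reduced light indicates lower CYP1A2 activity.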
Chain of Cytochrome P450 1A2 (Homo sapiens) (P05177 whole entry, looked up): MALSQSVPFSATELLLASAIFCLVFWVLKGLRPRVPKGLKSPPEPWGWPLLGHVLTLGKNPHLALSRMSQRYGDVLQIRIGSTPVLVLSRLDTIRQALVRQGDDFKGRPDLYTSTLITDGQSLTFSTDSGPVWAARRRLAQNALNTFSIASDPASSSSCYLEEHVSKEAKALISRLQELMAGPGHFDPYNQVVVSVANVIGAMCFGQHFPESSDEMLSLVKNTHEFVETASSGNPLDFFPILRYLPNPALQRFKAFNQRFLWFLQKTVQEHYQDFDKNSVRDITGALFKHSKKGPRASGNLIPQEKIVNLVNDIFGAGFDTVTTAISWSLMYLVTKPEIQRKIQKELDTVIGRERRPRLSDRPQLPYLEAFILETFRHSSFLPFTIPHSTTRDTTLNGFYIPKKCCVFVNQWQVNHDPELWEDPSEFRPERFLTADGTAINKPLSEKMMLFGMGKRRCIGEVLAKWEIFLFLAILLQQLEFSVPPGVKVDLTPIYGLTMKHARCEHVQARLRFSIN

Assay [11] has as its target Voltage-gated inwardly rectifying potassium channel KCNH2 (Homo sapiens) (UniProt Q12809). Put plainly: Human Ether-a-go-go-Related Gene (hERG) channel small molecule antagonists: fluorescence cell-based qHTS assay (AID 1671200).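 Further: hERG-expressing U2OS cells given a thallium stimulus after FluxOR II dye loading; series mostly up to about 77 µM; nearly all actives have a fitted effect of over 50% in size.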 The gist of the method: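 Thallium served as the potassium surrogate; its influx into dye-loaded U2OS cells carrying the channel was measured by fluorescence over 2 min.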

Assay [12] concerns the target Cytochrome P450 3A4 (Homo sapiens) (UniProt P08684). The experiment in a line: Cytochrome P450 Family 3 Subfamily A Member 4 (CYP3A4) small molecule antagonists: luciferase reporter qHTS assay (AID 1671201). Further: nearly all actives have a fitted effect of over 50% in size. Further: potency means the concentration at half of the fitted maximal effect. The gist of the method: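 Relative luminescence units after 20 min with luciferin detection reagent served as read-out. Beforehand, CYP3A4 turned over a proluciferin substrate for 1 h at room temperature with NADPH regeneration, following 10 min compound preincubation.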

Assay [13] in a line: Caspase-3/7 induction in HepG2 cells by small molecules, qHTS assay (AID 1346978). Further: nearly all actives have a fitted effect of over 15% in size. The method, boiled down:
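Caspase-3/7 induction was measured by Caspase-Glo 3/7 luminescence (30 min, room temperature) after a 17 hr compound exposure of wild-type HepG2 cells seeded at 2,000 per well and pre-incubated 5 hr.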

Assay [14] is described as follows: Caspase-3/7 induction in CHO-K1 cells by small molecules, qHTS assay (AID 1346980). Further: nearly all actives have a fitted effect of over 15% in size. The method, boiled down:
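Luminescent Caspase-Glo 3/7 read (30min, room temperature) quantified apoptosis induction. Cells were wild-type CHO-K1, treated with compound for 17hr at 37 C and 5% CO2.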

Assay [15] addresses Cytochrome P450 2D6 (Homo sapiens) (UniProt P10635). Put plainly: Cytochrome P450 Family 2 Subfamily D Member 6 (CYP2D6) small molecule antagonists: luciferase reporter qHTS assay (AID 1671196). The gist of the method:
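Each well received CYP2D6 with its proluciferin substrate and chemical, sat 10 min, then got NADPH regeneration solution for 1 h at room temperature. Luminescence in RLU served as the activity measure.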

Assay [16] deals with Cytochrome P450 2C19 (Homo sapiens) (UniProt P33261). Put plainly: Cytochrome P450 Family 2 Subfamily C Member 19 (CYP2C19) small molecule antagonists: luciferase reporter qHTS assay (AID 1671197). Further: series mostly up to about 120 µM; nearly all actives have a fitted effect of over 65% in size. The method, boiled down:
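Inhibition of CYP2C19 was scored from loss of luminescence in a P450-Glo proluciferin substrate assay, NADPH-started and run 1 h at 37C, with ketoconazole as positive control.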

Values without a mark were called inactive. Results filed as inconclusive are left out. Activity calls are given as the source filed them. Unless noted, the call rests on the fitted dose curve; in most records, active means well fitted curve in the direction sought with a large enough effect in the repeat runs; inconclusive means weak or mixed curves; inactive means no such curve, though single readings can be large; an effect the other way counts as inactive or inconclusive.
On the % scale 0 is the no-effect control and ±100 the full control effect.

Chain of Thyrotropin-releasing hormone receptor (Homo sapiens) (P34981 whole entry, looked up): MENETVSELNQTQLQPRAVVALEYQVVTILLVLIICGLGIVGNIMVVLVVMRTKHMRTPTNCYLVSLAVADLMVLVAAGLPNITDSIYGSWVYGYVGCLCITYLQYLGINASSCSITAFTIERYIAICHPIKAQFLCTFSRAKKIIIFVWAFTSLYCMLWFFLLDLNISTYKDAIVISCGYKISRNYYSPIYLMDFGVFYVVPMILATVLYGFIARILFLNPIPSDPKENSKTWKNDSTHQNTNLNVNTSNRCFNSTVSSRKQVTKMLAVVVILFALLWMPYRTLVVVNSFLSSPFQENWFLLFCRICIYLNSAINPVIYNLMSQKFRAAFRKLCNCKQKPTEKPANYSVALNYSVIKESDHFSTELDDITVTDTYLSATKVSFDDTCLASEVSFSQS
Chain of Cytochrome P450 3A4 (Homo sapiens) (P08684 whole entry, looked up): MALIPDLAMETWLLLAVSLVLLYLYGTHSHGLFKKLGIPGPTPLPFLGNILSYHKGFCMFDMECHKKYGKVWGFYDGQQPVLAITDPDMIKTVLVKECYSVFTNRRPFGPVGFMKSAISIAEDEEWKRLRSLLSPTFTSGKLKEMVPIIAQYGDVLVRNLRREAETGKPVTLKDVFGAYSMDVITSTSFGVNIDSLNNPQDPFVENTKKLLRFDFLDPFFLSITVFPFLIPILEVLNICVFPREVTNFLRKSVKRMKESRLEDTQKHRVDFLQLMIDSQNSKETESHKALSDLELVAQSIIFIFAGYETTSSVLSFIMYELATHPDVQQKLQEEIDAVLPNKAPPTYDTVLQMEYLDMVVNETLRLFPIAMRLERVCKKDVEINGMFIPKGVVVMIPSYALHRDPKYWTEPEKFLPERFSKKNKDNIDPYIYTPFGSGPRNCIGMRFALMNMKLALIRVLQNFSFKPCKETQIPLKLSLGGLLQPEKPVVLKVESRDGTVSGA
Chain of Cytochrome P450 2D6 (Homo sapiens) (P10635 whole entry, looked up): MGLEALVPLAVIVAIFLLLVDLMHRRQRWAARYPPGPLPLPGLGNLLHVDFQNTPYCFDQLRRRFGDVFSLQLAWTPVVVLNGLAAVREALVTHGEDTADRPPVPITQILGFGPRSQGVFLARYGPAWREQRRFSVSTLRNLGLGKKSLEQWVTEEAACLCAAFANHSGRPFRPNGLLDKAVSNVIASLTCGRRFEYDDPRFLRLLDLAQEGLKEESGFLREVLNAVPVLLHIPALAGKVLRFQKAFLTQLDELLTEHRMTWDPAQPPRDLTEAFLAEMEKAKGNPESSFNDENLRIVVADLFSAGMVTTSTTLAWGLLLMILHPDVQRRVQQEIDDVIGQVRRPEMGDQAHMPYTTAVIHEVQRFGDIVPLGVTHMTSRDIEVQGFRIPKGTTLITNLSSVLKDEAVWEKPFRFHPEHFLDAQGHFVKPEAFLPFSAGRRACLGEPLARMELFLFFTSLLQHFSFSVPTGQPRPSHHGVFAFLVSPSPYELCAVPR
Chain of Cytochrome P450 2C9 (Homo sapiens) (P11712 whole entry, looked up): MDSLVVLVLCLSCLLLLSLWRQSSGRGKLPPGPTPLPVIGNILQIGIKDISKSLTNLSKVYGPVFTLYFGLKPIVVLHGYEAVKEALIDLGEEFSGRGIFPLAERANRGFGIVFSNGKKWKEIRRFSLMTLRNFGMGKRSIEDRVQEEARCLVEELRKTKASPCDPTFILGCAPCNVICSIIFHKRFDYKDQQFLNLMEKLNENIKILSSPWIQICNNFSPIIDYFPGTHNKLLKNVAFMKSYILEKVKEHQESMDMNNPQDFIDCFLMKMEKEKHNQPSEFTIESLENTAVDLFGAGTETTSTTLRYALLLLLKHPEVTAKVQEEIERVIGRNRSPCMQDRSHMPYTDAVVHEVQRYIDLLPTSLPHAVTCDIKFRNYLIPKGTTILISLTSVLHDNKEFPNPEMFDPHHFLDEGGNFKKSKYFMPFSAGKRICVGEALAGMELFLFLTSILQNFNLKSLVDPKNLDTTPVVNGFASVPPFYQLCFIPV
Chain of Voltage-gated inwardly rectifying potassium channel KCNH2 (Homo sapiens) (Q12809 whole entry, looked up): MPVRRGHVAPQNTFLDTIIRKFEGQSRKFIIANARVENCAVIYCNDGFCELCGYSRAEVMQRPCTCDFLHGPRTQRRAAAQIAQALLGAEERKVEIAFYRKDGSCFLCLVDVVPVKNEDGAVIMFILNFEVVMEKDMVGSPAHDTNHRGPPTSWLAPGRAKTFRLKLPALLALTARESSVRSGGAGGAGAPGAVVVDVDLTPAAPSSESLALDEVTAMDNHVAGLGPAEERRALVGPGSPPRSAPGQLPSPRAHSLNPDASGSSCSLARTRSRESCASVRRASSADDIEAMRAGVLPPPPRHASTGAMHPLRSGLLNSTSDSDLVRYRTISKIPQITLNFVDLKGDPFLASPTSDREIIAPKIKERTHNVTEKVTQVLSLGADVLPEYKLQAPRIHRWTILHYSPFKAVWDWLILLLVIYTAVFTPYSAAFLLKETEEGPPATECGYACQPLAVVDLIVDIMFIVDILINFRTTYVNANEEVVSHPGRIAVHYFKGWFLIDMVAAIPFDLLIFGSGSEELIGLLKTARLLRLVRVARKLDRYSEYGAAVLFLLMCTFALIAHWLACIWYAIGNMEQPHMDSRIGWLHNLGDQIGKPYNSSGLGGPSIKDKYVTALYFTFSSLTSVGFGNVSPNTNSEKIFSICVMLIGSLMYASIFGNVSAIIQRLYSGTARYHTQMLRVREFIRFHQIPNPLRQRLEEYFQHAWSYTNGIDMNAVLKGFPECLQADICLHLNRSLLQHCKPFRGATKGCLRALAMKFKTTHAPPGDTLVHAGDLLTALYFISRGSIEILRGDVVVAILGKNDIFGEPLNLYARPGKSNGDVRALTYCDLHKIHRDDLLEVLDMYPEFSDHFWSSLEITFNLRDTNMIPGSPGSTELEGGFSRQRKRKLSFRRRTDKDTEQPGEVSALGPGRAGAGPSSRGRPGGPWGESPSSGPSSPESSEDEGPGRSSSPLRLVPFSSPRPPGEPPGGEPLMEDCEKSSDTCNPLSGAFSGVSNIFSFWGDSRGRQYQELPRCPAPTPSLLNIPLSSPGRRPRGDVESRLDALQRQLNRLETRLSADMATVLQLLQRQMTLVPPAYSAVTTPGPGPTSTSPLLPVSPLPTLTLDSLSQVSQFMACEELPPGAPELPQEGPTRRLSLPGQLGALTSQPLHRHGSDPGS
Chain of Cytochrome P450 2C19 (Homo sapiens) (P33261 whole entry, looked up): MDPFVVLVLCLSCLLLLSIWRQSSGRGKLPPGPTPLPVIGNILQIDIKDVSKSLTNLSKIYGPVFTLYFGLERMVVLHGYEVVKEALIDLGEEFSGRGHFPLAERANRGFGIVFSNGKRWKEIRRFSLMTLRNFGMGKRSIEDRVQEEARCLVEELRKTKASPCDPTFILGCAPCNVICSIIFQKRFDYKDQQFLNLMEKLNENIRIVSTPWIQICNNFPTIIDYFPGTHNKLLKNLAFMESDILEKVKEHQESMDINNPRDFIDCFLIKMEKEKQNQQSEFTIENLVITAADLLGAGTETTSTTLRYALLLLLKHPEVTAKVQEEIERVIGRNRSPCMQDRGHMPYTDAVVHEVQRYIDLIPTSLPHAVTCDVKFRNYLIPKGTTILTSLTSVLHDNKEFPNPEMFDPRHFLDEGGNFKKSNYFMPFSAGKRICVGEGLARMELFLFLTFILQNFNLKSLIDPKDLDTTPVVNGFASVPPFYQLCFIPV

Take `CCCCCCCCCCCCCCCCN`: in [1], the result was inactive. The Potency entry in [2], in assay [3], in [4], in assay [5], in assay [7] and in [8] was “inactive” throughout. Also, the Potency entry in assay [9], in assay [10], in assay [11] and in [12] was “inactive” in each case. In assay [6], the max activation was -4.68%.
Take `CC(C)(C)NCC(O)COc1ccc(NC(=O)NC2CCCCC2)cc1` (stereo not given): the call in assay [1] was inactive. Also, the Potency entry in assay [13], in assay [3], in [14], in assay [4], in assay [5] and in assay [7] was “inactive” in each case. Further, the Potency result in assay [15], in assay [9], in assay [10], in [11] and in assay [12] was “inactive” each time. Further, the max activation in assay [6] was 0.0743%.
Regarding `CCCCCCCCCC(C)C=O` (stereo not given), in assay [1], the molecule was classed as inactive. The Potency entry in assay [2], in assay [3], in assay [4], in [15], in assay [16] and in assay [11] was “inactive” throughout. Also, in assay [12], the Potency entry is “inactive”. Besides, the figures for the Potency in assay [5] and in assay [9] were 48.6 µM (active) and 44.8 µM (active), respectively.
On to `CCCCCCCCCCCCCCCCC(=O)O`, for which the outcome in [1] was inactive. The Potency entry in assay [13], in assay [3], in [14], in assay [4], in assay [5] and in assay [15] was “inactive” each time. For the same molecule, the Potency result in [9], in [10] and in assay [12] was “inactive” throughout.
Turning to `O=C(O)c1cc(C(=O)O)c(C(=O)O)cc1C(=O)O`, the Potency entry in assay [2], in assay [13], in assay [3], in assay [14], in assay [4] and in assay [5] was “inactive” in each case. For the same molecule, the Potency result in [15], in assay [16], in assay [9], in assay [10], in assay [11] and in [12] was “inactive” each time.
Regarding `CCc1ccc2c(c1)C(=O)c1ccccc1C2=O`, the result in assay [1] was inactive. For the same molecule, the Potency entry in assay [13], in assay [14] and in [4] was “inactive” throughout. Further, the Potency in assay [5] was 21.7 µM (active); in assay [9], 10 µM (active); in assay [10] it was 2.24 µM (active); in assay [12] it was 17.8 µM (active).
